Experimental data published in the supplement of paper PMC7724964.

T1: PPARG 233-505 Hormone_recep (domain begin residue: 233, domain end residue: 505), P37231
T1 chain: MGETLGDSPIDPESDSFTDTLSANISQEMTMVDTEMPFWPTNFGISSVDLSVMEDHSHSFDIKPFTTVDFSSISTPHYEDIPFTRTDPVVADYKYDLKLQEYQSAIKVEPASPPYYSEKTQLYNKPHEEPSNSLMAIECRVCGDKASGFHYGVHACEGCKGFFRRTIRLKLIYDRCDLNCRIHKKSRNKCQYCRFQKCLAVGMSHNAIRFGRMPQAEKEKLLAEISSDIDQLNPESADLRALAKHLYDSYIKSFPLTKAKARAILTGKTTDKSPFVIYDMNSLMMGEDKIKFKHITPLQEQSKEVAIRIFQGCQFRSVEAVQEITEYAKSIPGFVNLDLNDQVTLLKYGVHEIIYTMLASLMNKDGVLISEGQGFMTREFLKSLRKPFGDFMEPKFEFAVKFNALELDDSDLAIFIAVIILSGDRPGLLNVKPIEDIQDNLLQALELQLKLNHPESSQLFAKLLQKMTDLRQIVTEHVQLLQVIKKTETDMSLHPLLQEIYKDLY

T2: PPWD1 486-646 Pro_isomerase (domain begin residue: 486, domain end residue: 646), Q96BP3
T2 chain: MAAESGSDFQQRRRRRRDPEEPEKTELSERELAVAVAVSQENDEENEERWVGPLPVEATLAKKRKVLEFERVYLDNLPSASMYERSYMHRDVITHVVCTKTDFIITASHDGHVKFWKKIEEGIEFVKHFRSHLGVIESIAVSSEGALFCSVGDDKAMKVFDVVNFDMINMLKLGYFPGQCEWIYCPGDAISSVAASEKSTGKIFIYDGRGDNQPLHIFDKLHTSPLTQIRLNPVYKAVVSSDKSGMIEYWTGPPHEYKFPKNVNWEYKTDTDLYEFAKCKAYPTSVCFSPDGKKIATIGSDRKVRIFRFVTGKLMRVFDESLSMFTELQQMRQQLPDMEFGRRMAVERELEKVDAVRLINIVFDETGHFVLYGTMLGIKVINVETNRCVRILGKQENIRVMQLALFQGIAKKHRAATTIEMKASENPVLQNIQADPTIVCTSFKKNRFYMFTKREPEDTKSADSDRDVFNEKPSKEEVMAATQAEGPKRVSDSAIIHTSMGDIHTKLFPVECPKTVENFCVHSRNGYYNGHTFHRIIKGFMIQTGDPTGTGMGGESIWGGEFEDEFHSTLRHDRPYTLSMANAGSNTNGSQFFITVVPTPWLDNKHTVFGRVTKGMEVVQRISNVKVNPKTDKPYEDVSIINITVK

T3: PUF60 460-559 RRM_3 (domain begin residue: 460, domain end residue: 559), Q9UHX1
T3 chain: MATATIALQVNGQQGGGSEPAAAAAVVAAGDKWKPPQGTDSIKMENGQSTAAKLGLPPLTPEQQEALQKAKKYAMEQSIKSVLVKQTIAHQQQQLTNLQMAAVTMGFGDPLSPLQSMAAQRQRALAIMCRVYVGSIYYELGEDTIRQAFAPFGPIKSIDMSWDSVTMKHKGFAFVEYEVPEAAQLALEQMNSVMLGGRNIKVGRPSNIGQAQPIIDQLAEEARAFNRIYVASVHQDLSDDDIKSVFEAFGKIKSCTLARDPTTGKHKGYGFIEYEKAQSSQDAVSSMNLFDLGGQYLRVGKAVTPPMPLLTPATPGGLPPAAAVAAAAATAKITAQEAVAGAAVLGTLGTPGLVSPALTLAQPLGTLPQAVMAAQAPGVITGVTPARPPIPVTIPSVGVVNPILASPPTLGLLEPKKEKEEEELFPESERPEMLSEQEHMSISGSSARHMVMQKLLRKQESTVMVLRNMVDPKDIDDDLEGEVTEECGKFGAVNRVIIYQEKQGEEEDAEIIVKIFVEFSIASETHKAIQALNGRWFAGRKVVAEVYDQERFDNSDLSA

T4: RAB5A 15-188 Ras (domain begin residue: 15, domain end residue: 188), P20339
T4 chain: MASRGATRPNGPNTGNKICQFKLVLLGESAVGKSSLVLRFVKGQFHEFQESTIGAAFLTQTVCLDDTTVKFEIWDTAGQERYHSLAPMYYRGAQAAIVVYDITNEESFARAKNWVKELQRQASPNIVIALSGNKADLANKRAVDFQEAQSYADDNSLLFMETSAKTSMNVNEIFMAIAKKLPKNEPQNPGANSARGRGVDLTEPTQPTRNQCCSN

T5: RALA 11-183 Ras (domain begin residue: 11, domain end residue: 183), P11233
T5 chain: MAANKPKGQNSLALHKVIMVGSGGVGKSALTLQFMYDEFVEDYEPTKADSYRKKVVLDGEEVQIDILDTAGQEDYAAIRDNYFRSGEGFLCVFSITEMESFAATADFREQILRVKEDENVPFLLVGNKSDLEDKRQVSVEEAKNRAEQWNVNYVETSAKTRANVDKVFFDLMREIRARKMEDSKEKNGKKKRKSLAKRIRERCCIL

T6: RARA 175-421 Hormone_recep (domain begin residue: 175, domain end residue: 421), P10276
T6 chain: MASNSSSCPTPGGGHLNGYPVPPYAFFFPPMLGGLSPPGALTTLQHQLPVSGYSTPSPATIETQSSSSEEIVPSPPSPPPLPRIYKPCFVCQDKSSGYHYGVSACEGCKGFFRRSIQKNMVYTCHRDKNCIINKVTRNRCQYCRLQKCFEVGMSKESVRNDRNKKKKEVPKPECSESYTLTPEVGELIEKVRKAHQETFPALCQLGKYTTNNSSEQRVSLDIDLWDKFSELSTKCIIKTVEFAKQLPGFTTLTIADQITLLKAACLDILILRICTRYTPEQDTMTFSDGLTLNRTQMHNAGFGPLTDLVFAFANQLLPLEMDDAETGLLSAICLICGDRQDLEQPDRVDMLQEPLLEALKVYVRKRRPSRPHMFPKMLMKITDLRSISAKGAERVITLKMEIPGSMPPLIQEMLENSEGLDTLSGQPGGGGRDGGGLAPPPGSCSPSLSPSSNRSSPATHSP


Biological target: T1, PPARG 233-505 Hormone_recep (domain …
Assay: phage ELISA signal ratio (GST-PRM binding over GST background); higher = stronger binding of peptide-phage to the PRM
How it was run: (§1)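 Five rounds of selection were carried out against human peptide recognition domains fused to the C-terminus of glutathione S-transferase (GST) and expressed in 96-well plates. The M13 phage library presented randomized hexadecapeptides, cysteine-free and glycine-flanked, on the gene-8 major coat protein. For each value, the phage ELISA signal on the GST-domain fusion was divided by the signal on GST alone.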

| Binder | phage ELISA signal ratio |
| --- | --- |
| PSEDVSWWWQQHLMDI | 17.6 |
| LHPMLTDMLAPNHMEV | 18.6 |
| PESWWESWMMDHEWGS | 24.5 |

biological target: PPIE 138-301 Pro_isomerase (domain begin residue: 138, domain end residue: 301), Q9UNP9; assay: as above
Sequence (Q9UNP9 whole entry): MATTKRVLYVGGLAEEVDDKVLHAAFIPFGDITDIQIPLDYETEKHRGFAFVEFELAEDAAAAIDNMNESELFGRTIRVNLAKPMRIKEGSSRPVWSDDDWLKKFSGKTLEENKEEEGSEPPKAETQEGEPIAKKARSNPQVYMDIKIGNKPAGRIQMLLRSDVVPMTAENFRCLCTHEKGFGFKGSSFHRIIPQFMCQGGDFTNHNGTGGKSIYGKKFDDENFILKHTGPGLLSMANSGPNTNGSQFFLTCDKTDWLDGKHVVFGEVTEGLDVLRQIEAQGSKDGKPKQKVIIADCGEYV
How it was run: as §1

| Binder | phage ELISA signal ratio |
| --- | --- |
| HEMFGPQEQSQHMMEW | 4.73 |
| ESWGPMEQHSYTEQTE | 5.43 |
| ENHVPWVPEARWTTPQ | 7.51 |
| PMTWEMWQIDSAQQTV | 8.08 |
| SDVYGPHAHPVHYQDE | 8.93 |
| PLMMPPEPHWVVNLGI | 10.5 |
| EPTFGPQPQVFFSTNP | 17 |
| VYDFIGPQPQTNMASI | 21.8 |

Biological target: T2, PPWD1 486-646 Pro_isomerase (domain …
Assay: as above
How it was run: as §1

| Binder | phage ELISA signal ratio |
| --- | --- |
| AVSWGPQWHDFQWALM | 8.34 |

Biological target: T3, PUF60 460-559 RRM_3 (domain begin …
Assay: as above
How it was run: as §1

| Binder | phage ELISA signal ratio |
| --- | --- |
| NKWDMEHWDTEYRSPV | 4.03 |
| WSSKWDVIDKDYGIMH | 7.28 |
| MNWGEMWDVRDDQVMV | 7.64 |
| SRWDQQPGQWIKLSEN | 12 |
| TQGKWDMQPTDMHYLS | 13.2 |

Biological target: T4, RAB5A 15-188 Ras (domain begin residue: …
Assay: as above
How it was run: as §1

| Binder | phage ELISA signal ratio |
| --- | --- |
| WDLAEWEMIWQDYMNH | 5.62 |

Biological target: T5, RALA 11-183 Ras (domain begin residue: …
Assay: as above
How it was run: as §1

| Binder | phage ELISA signal ratio |
| --- | --- |
| LTHEQMLWQLMDALSE | 19.4 |
| LYQEVFEYQGWLCMDL | 32.5 |

biological target: RANBP1 39-170 Ran_BP1 (domain begin residue: 39, domain end residue: 170), P43487; assay: as above
Sequence (P43487 whole entry): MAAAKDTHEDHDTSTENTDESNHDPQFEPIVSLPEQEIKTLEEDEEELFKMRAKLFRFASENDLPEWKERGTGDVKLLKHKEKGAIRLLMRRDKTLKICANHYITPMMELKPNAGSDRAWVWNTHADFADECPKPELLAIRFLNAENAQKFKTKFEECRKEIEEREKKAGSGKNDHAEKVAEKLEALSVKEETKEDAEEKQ
How it was run: as §1

| Binder | phage ELISA signal ratio |
| --- | --- |
| WELALPAEHHEHYWSN | 4.36 |
| VSDMRGVPDSFMDVWD | 5.06 |
| WLVPLPWEETWQNMSL | 5.79 |
| WRMELPVQNHMEVMDL | 6.12 |
| YGMRLPEASQMETWFL | 6.18 |
| WEHLYPWMIPLPGTGV | 6.24 |
| GTEWWQQMALPPDVVV | 7.62 |
| WDVALPQEIVWELADK | 7.66 |
| WDMTLPVLTNHELAYL | 9.02 |
| DHGWWMLNSNFLPVVP | 9.28 |
| PTEAEWGIWHDLPDYE | 10.1 |
| WMMTLPPDMPGEWQVV | 11 |
| QEFWERYTIPMWVDSF | 13.7 |
| PQWWHNMPALPDDIIH | 14.7 |
| MGYWDYLPPVPGETWG | 15.4 |
| PPLPPDKNDWHVEYMP | 15.6 |
| WEWSPLPPDVETFSQI | 15.9 |
| TEIALPWPDRAERAYL | 16.3 |
| QAVVPWQMPLPDWIVS | 18.4 |
| WGQMPLPVDMPETWNF | 21 |
| DMEQWWMELPQVPMYA | 23.1 |
| IDSYEHHSTGMVPLPD | 26.3 |

biological target: RANBP2 1184-1310 Ran_BP1 (domain begin residue: 1184, domain end residue: 1310); assay: as above
How it was run: as §1

| Binder | phage ELISA signal ratio |
| --- | --- |
| WADEWEAPFVWKMQEV | 3.11 |
| SKMDEWPPEPWELMKL | 4.23 |
| DEELWAAPFTWGPVLE | 4.84 |
| NDEWDHPFTFNPGVPP | 5.9 |
| WQSWDDWDRPMHPMEN | 6.6 |
| QKVHPWDDWDSPFMWF | 12.9 |

biological target: RANBP2 2924-3050 Ran_BP1 (domain begin residue: 2924, domain end residue: 3050); assay: as above
How it was run: as §1

| Binder | phage ELISA signal ratio |
| --- | --- |
| FDPLWMALPEDKVHEM | 3.06 |
| LSTDFLQMEHFWNQQF | 3.07 |
| FDVPLPLEHDWWTSWV | 3.39 |
| QYMLMSLPEDDWATPH | 4.31 |
| EFDAMQAHWNVLHPEG | 8.19 |
| EWDWPSDHSWWEYIQH | 8.48 |
| QDWWETALPQEPWHVV | 22.7 |

Biological target: T6, RARA 175-421 Hormone_recep (domain …
Assay: as above
How it was run: as §1

| Binder | phage ELISA signal ratio |
| --- | --- |
| RQSQLQMWIWDATQDE | 3.71 |
| WPEYMSWDDAYWMTML | 4.17 |
